In PubChem BioAssay (EPA / NIEHS):
Several values for one entry are separate records, joined by “and”; a condition that tells them apart may be missing. Equal values may be shown once. The source holds several records for some structures; these can differ, active in one and inactive in another. Activity calls are given as the source filed them. Rule for the calls: active = hit-call score of the fitted dose curve at least 0.9, where 1 is the maximum; inactive = score below 0.9.

Target: Paired box protein Pax-6 (Homo sapiens) (UniProt P26367)
Sequence (P26367 whole entry, looked up): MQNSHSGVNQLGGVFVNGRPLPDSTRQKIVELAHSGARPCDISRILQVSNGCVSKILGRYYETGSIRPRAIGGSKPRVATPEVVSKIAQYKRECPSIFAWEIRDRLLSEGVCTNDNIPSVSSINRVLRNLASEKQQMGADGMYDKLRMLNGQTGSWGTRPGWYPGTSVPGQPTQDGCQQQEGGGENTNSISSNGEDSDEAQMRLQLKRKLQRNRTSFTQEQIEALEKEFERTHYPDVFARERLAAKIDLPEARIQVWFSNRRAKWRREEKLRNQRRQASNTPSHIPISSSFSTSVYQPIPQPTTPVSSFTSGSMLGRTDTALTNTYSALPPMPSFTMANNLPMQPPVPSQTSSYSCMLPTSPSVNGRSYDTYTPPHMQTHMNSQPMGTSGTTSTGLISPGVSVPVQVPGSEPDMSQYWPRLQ
Experiment: ATG_Pax6_CIS: Attagene CIS-FACTORIAL HepG2 Assay for human Paired Box 6 (PAX6) (AID 2282956)
Settings: HepG2 CIS-FACTORIAL PAX6 reporter transcription, RNA readout; actives raise or lower the signal
How it was run: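 After twenty-four hours of chemical exposure, transfected HepG2 cells are harvested for RNA. Cis-promoter reporter transcripts are amplified, fluorescently labelled and sized by capillary electrophoresis, with gain and loss of signal scored against DMSO.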

Row | SMILES | outcome | AC50
1 | Cc1ccc2ccccc2c1C | inactive | 
2 | O=S(=O)(c1ccc(Cl)cc1)c1ccc(Cl)cc1 | inactive | 
3 | CC(C)(C)c1cc(O)ccc1O |  | 124 µM (active)
4 | COC(=O)Cc1ccccc1 | inactive | 
5 | COC(=O)c1sccc1S(=O)(=O)NC(=O)Nc1nc(C)nc(OC)n1 | inactive | 
6 | O=C(O)C(F)(F)C(F)(F)C(F)(F)C(F)(F)C(F)(F)C(F)(F)F | inactive | 
7 | N#CCCO | inactive | 
8 | C[C@]12CCC(=O)C[C@@H]1CC[C@@H]1[C@@H]2CC[C@]2(C)[C@@H](O)CC[C@@H]12 | inactive | 
9 | CCc1ccccc1C | inactive | 

System: not listed separately
Experiment: ATG_PXRE_CIS: Attagene CIS-FACTORIAL HepG2 Assay for human Pregnane X Receptor Element (PXRE) (AID 2282957)
Settings: HepG2 Attagene CIS-FACTORIAL PXRE reporter, mRNA; actives raise or lower the signal
How it was run: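 Transfect HepG2 with MRTUs (cis promoter elements); dose chemical, incubate 24 h; isolate RNA, RT with oligo(dT), PCR, 6-FAM label, HpaI cut, CE. Gain/loss fit vs DMSO.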

Row | SMILES | AC50 | outcome
10 | COc1cc(-c2ccc(N)c(OC)c2)ccc1N | 25.2 µM (active) | inactive
11 | CCSC(C)CC1CC(=O)C(C(CC)=NOC/C=C/Cl)=C(O)C1 (stereo not given) | 5.61 µM (active) | 
12 | CC(=O)C=C(C)C |  | inactive
13 | CCC(=O)c1ccccc1 |  | inactive
14 | CN(C)N=O | 100 µM (active) and 55.8 µM (active) | 
15 | CCc1ccccc1N | 68.3 µM (active) | 
16 | BrCCBr |  | inactive
17 | C[C@]12CC[C@H](O)CC1=CC[C@@H]1[C@@H]2CC[C@]2(C)C(=O)CC[C@@H]12 | 27.3 µM (active) | 
18 | Nc1cccc2ccccc12 | 25.7 µM (active) | 
19 | O=Cc1cccc(Oc2ccccc2)c1 |  | inactive
20 | O=CC=O | 4.55 µM (active) | 
21 | CCC[CH2][Sn]([CH2]CCC)([CH2]CCC)[O]C(=O)c1ccccc1 |  | inactive
22 | O=[N+]([O-])c1ccc2c3c(cccc13)CC2 | 4.23 µM (active) | 
23 | C[C@H]1O[C@@H](O[C@H]2[C@@H](O)C[C@H](O[C@H]3[C@@H](O)C[C@H](O[C@H]4CC[C@@]5(C)[C@H](CC[C@@H]6[C@@H]5CC[C@]5(C)[C@@H](C7=CC(=O)OC7)CC[C@]65O)C4)O[C@@H]3C)O[C@@H]2C)C[C@H](O)[C@@H]1O | 0.0564 µM (active) | 
24 | O=C/C=C/c1ccccc1 | 9.96 µM (active) | 
25 | Clc1ccc(C2(Cn3cncn3)CC(Br)CO2)c(Cl)c1 (stereo not given) | 1.23 µM (active) | 
26 | Clc1ccc(COC(Cn2ccnc2)c2ccc(Cl)cc2Cl)cc1 (stereo not given) | 0.697 µM (active) | 
27 | CCCCCCCCC(=O)NCc1ccc(O)c(OC)c1 | 26.2 µM (active) | 
28 | Nc1ccc(-c2ccc(N)c(Cl)c2)cc1Cl | 27.4 µM (active) | 
29 | CCC1(c2ccc(N)cc2)CCC(=O)NC1=O (stereo not given) | 64.9 µM (active) | 

Row | SMILES | AC50 | outcome
30 | Oc1ccc(-c2ccccc2)cc1 |  | inactive
31 | CCCCCCCCCl |  | inactive
32 | CC(=O)[O][Hg][c]1ccccc1 | 3.71 µM (active) | 
33 | O=C(O)C(Cl)(Cl)Cl | 71.7 µM (active) | inactive
34 | CC(C)(c1ccccc1)c1ccc(O)c(C(C)(C)c2ccccc2)c1 | 0.156 µM (active) | 
35 | COC[C@H](C)N(C(=O)CCl)c1c(C)csc1C | 30.6 µM (active) | 
36 | CC(=[OH+])/C=C(/C)[O-].CC(=[OH+])/C=C(/C)[O-].CC(=[OH+])/C=C(/C)[O-].[Fe] |  | inactive
37 | CCCCCCCCc1ccc(O)cc1 |  | inactive
38 | C[C@H]1CCCC(=O)CCC/C=C/c2cc(O)cc(O)c2C(=O)O1 | 0.665 µM (active) | 
39 | O=C(O)C(F)(F)C(F)(F)C(F)(F)C(F)(F)C(F)(F)C(F)(F)C(F)(F)C(F)(F)C(F)(F)C(F)(F)F | 62 µM (active) | inactive
40 | Cc1ccc2ccccc2c1C | 10.1 µM (active) | 
41 | O=S(=O)(c1ccc(Cl)cc1)c1ccc(Cl)cc1 | 4.46 µM (active) | 
42 | CC(C)(C)c1cc(O)ccc1O | 4.27 µM (active) | 
43 | COC(=O)Cc1ccccc1 |  | inactive
44 | COC(=O)c1sccc1S(=O)(=O)NC(=O)Nc1nc(C)nc(OC)n1 |  | inactive
45 | O=C(O)C(F)(F)C(F)(F)C(F)(F)C(F)(F)C(F)(F)C(F)(F)F | 40.2 µM (active) | inactive
46 | N#CCCO |  | inactive
47 | C[C@]12CCC(=O)C[C@@H]1CC[C@@H]1[C@@H]2CC[C@]2(C)[C@@H](O)CC[C@@H]12 | 23.4 µM (active) and 23.5 µM (active) and 9.49 µM (active) | 
48 | CCc1ccccc1C |  | inactive

System: not listed separately
Experiment: ATG_PPRE_CIS: Attagene CIS-FACTORIAL HepG2 Assay for human Peroxisome Proliferator-activated Response Element (PPRE) (AID 2282958)
Settings: HepG2 PPRE cis-element reporter, Attagene transcription factor profiling; actives raise or lower the signal
How it was run: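 HepG2 cells are transiently transfected with multiplexed cis-promoter reporter units to report endogenous PPAR activity. After 24 h dosing, reporter mRNA is read by RT-PCR and capillary electrophoresis. Fitting is bidirectional against DMSO.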

Row | SMILES | AC50 | outcome
49 | COc1cc(-c2ccc(N)c(OC)c2)ccc1N | 43.9 µM (active) and 11.8 µM (active) | 
50 | CCSC(C)CC1CC(=O)C(C(CC)=NOC/C=C/Cl)=C(O)C1 (stereo not given) |  | inactive
51 | CCC(=O)c1ccccc1 |  | inactive
52 | CCc1ccccc1N |  | inactive
53 | BrCCBr |  | inactive
54 | C[C@]12CC[C@H](O)CC1=CC[C@@H]1[C@@H]2CC[C@]2(C)C(=O)CC[C@@H]12 |  | inactive
55 | Nc1cccc2ccccc12 |  | inactive
56 | O=Cc1cccc(Oc2ccccc2)c1 |  | inactive
57 | O=CC=O |  | inactive
58 | CCC[CH2][Sn]([CH2]CCC)([CH2]CCC)[O]C(=O)c1ccccc1 | 0.0115 µM (active) | 
59 | O=[N+]([O-])c1ccc2c3c(cccc13)CC2 |  | inactive
60 | C[C@H]1O[C@@H](O[C@H]2[C@@H](O)C[C@H](O[C@H]3[C@@H](O)C[C@H](O[C@H]4CC[C@@]5(C)[C@H](CC[C@@H]6[C@@H]5CC[C@]5(C)[C@@H](C7=CC(=O)OC7)CC[C@]65O)C4)O[C@@H]3C)O[C@@H]2C)C[C@H](O)[C@@H]1O |  | inactive
61 | O=C/C=C/c1ccccc1 |  | inactive
62 | Clc1ccc(C2(Cn3cncn3)CC(Br)CO2)c(Cl)c1 (stereo not given) | 99.5 µM (active) | 
63 | CCCCCCCCC(=O)NCc1ccc(O)c(OC)c1 |  | inactive
64 | Oc1ccc(-c2ccccc2)cc1 |  | inactive

Row | SMILES | AC50 | outcome
65 | CCCCCCCCCl |  | inactive
66 | CC(=O)[O][Hg][c]1ccccc1 |  | inactive
67 | O=C(O)C(Cl)(Cl)Cl |  | inactive
68 | CC(C)(c1ccccc1)c1ccc(O)c(C(C)(C)c2ccccc2)c1 | 3.04 µM (active) | 
69 | COC[C@H](C)N(C(=O)CCl)c1c(C)csc1C |  | inactive
70 | CC(=[OH+])/C=C(/C)[O-].CC(=[OH+])/C=C(/C)[O-].CC(=[OH+])/C=C(/C)[O-].[Fe] |  | inactive
71 | CCCCCCCCc1ccc(O)cc1 |  | inactive
72 | C[C@H]1CCCC(=O)CCC/C=C/c2cc(O)cc(O)c2C(=O)O1 |  | inactive
73 | Cc1ccc2ccccc2c1C |  | inactive
74 | O=S(=O)(c1ccc(Cl)cc1)c1ccc(Cl)cc1 |  | inactive
75 | CC(C)(C)c1cc(O)ccc1O | 65.6 µM (active) | 
76 | COC(=O)Cc1ccccc1 |  | inactive
77 | COC(=O)c1sccc1S(=O)(=O)NC(=O)Nc1nc(C)nc(OC)n1 |  | inactive
78 | O=C(O)C(F)(F)C(F)(F)C(F)(F)C(F)(F)C(F)(F)C(F)(F)F | 63.7 µM (active) | inactive
79 | N#CCCO |  | inactive
80 | CCc1ccccc1C |  | inactive
